Data taken from PubChem BioAssay (NCI).
Compounds without any hit were thinned out: in the full panel of roughly 79,000, 15% have a hit. Cut-off read from the data, not from the text of the source: active = growth inhibition above about 70%; inactive = the rest.

Columns and labels:
[1] = NCI Yeast Anticancer Drug Screen. Data for the rad50 strain (AID 155);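 note: 0% = growth of vehicle-only cultures of the same strain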; conditions: S. cerevisiae rad50 strain growth inhibition; at 50.0 µM; hits give high values
In short: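 Vehicle-treated cultures provide the reference for the growth inhibition reported for compound-exposed, repair-deficient yeast.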

[2] = NCI Yeast Anticancer Drug Screen. Data for the mec2-1 strain (AID 157); conditions: S. cerevisiae mec2-1 strain, at 50.0 µM, hits give high values
In short: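 Yeast mec2-1 mutant treated with compound. Readout: growth inhibition vs vehicle controls.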

[3] = NCI Yeast Anticancer Drug Screen. Data for the sgs1 mgt1 strain (AID 161);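 note: 0% = growth of cultures given vehicle only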; conditions: S. cerevisiae sgs1 mgt1 strain, at 50.0 µM, hits give high values
In short: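 Read-out: growth inhibition vs vehicle controls. Cells: mutant yeast strain deficient in DNA damage repair.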

[4] = NCI Yeast Anticancer Drug Screen. Data for the cln2 rad14 strain (AID 165);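 note: 0% = growth equal to vehicle treated cultures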; conditions: S. cerevisiae cln2 rad14 strain, at 50.0 µM, hits give high values
In short: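 cln2 rad14 yeast strain; compound exposure; growth inhibition read vs vehicle controls.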

[5] = NCI Yeast Anticancer Drug Screen. Data for the bub3 strain (AID 167); conditions: S. cerevisiae bub3 mutant strain, at 50.0 µM, hits give high values
In short: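 Mutant yeast screening strain plus compound; vehicle-treated cultures serve as the 0% inhibition reference.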

[6] = NCI Yeast Anticancer Drug Screen. Data for the mlh1 rad18 strain (AID 175); conditions: S. cerevisiae mlh1 rad18 strain growth inhibition; at 50.0 µM; hits give high values
In short: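 Yeast w/ defined DNA-repair lesions; compound exposure; growth vs vehicle controls → % inhibition.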

Measured: growth inhibition

COc1ccc(C2c3cc4c(c(OC)c3CC3OCC(=O)C32)OCO4)cc1OC (configuration not stated)
inactive: [1] 4.25% | [2] -15.7% | [3] 22.6% | [4] 13.1% | [5] 1.45% | [6] -4.3%

C=C1C2CCC3C4(C)CCCC(C)(C(=O)O)C4CCC3(C2)C1OC(=O)/C(C)=C/C (configuration not stated)
inactive: [1] 22.4% | [2] 4.85% | [3] -7.05% | [4] 25.1% | [5] 0.75% | [6] -59.4%

Cc1cc(N(CCC#N)CCC#N)ccc1/C=N/NC(=O)c1cc(Cl)ccc1O
inactive: [1] -1.8% | [2] -18.3% | [3] -40.8% | [4] -9.2% | [5] -23.7% | [6] -32%

CC(=O)C(/C=N/C(N)=O)=C(/C)O
inactive: [1] 5.4% | [2] -7.5% | [3] 3.75% | [4] 2.75% | [5] -2.3% | [6] 2.55%

Cc1ccc(NC(=O)/C(Cc2cc(=O)oc3cc(O)ccc23)=N\NC(C)(C)C)cc1C
inactive: [1] -3.95% | [2] -10.3% | [3] -21.9% | [4] -33.9% | [5] -17.9% | [6] -3.5%

O=C(Cc1nc2ccc(C(=O)c3ccccc3)cc2[nH]c1=O)C(=O)Nc1ccccc1[N+](=O)[O-]
inactive: [1] 2.75% | [2] -15.6% | [3] 7.75% | [4] 9.35% | [5] 6.15% | [6] 12.3%

COC(=O)C(C(=O)C(=O)Nc1c(C)cccc1C(C)(C)C)c1nc2ccc(Cl)cc2[nH]c1=O (configuration not stated)
inactive: [1] -7.9% | [2] -26.9% | [3] -2.25% | [4] 16.9% | [5] -3.5% | [6] 12.7%

COc1cc(Oc2c(C)c(Cl)c(OC)c(Cl)c2OC)c2c(c1Cl)COC2=O
inactive: [1] 28.5% | [2] -6.45% | [3] 15.6% | [4] 17.6% | [5] -5.75% | [6] 22.8%

Cc1cc2nn(C3CCCO3)nc2cc1C (configuration not stated)
inactive: [1] -10.6% | [2] -23.5% | [3] -21.8% | [4] -15.3% | [5] -3.8% | [6] -36.4%

NNc1[nH]c(=S)[nH]c1C(N)=O
inactive: [1] -29.6% | [2] -8.5% | [3] -21.4% | [4] -7.65% | [5] -22.1% | [6] -11.7%

CC(C)CCCC(C)[C@H]1CC[C@H]2[C@@H]3CC[C@H]4C[C@@H](CCC=C(c5cc(Cl)c(O)c(C(=O)O)c5)c5cc(Cl)c(O)c(C(=O)O)c5)CC[C@]4(C)[C@H]3CC[C@]12C (some centres not stated) (tested in a mixture with another compound)
inactive: [1] 0.95% | [2] 22.4% | [3] 3.45% | [4] -8.4% | [5] 10.7% | [6] 51.2%

O=C=NC(c1ccccc1)(c1ccccc1)c1ccccc1
inactive: [1] -4.25% | [2] -18.1% | [3] 1.65% | [4] 11.5% | [5] -5.5% | [6] 13.2%

O=C(O)COc1cc(-c2ccccc2F)nc2cc3c(cc12)OCO3
inactive: [1] 34.1% | [2] 22.5% | [3] 15.9% | [4] 7.9% | [5] -3.15% | [6] -18.1%

Cc1coc2c1C(OC(=O)C(C)C)C1(C)C(C)CCC(O)C1C2=O (configuration not stated)
inactive: [1] 9.2% | [2] -6.4% | [3] 31.5% | [4] 10.7% | [5] -1.3% | [6] -37.1%

O[C@H]1[C@H](O)[C@@H](Cn2nnc(-c3ccccc3)c2-c2ccccc2)OCO[C@@H]1Cn1nnc(-c2ccccc2)c1-c1ccccc1
inactive: [1] 53.3% | [2] 31% | [3] 13.4% | [4] 50.9% | [5] 28.8% | [6] 29.1%

Clc1c(Cl)c(Cl)c2nn(C3CCCO3)nc2c1Cl (configuration not stated)
inactive: [1] 15.3% | [2] 3.2% | [3] -5.9% | [4] -17.1% | [5] 12.1% | [6] -45.6%

C[C@@H]1CC[C@H]2C(C)(C)[C@H]3C[C@@]12CC[C@@]3(C)O
inactive: [1] 21.9% | [2] -16.9% | [3] 12.8% | [4] 14.1% | [5] 11.8% | [6] -18.6%
